Reference: PubChem BioAssay (NCATS)
Inconclusive results are not listed. The source made the active and inactive calls. Calls follow the shape of the dose curve; as a rule, active = well fitted inhibition curve with a large enough effect; inconclusive = small, poorly fitted or top-dose-only effect; inactive = flat fitted curve, though single readings scatter.

Tests used:
Assay in all cases: qHTS profiling for inhibitors of Plasmodium falciparum proliferation (AID 504749); also: nearly all actives have a fitted effect of over 60% in size
Conditions in all cases: P. falciparum in erythrocytes, SYBR Green DNA, 72 h; series mostly up to 28.7 µM
3D7 = system: 3D7
In short: (§1)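 Three-day growth assay of blood-stage parasites in erythrocytes (0.3% parasitemia, 2.5% hematocrit) at 37 C, 5% CO2, quantified by SYBR Green DNA staining after overnight detergent lysis.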

7G8 = system: 7G8
In short: as §1

CP185 = system: CP185
In short: as §1

CP191 = system: CP191
In short: as §1

CP192 = system: CP192
In short: as §1

CP194 = system: CP194
In short: as §1

CP201 = system: CP201
In short: as §1

CP237 = system: CP237
In short: as §1

CP238 = system: CP238
In short: as §1

CP247 = system: CP247
In short: as §1

CP305 = system: CP305
In short: as §1

CP335 = system: CP335
In short: as §1

DIV30 = system: DIV30
In short: as §1

Dd2 = system: Dd2
In short: as §1

GB4 = system: GB4
In short: as §1

HB3 = system: HB3
In short: as §1

P94_40 = system: P94_40
In short: as §1

PC49 = system: PC49
In short: as §1

TAB109 = system: TAB109
In short: as §1

TAB113 = system: TAB113
In short: as §1

Measured: Potency

Oc1ccc(/C=C\c2cc(O)cc(O)c2)cc1
inactive: all assays above
